Source: PubChem BioAssay (NCI)
Compounds without any hit were thinned out: in the full panel of roughly 79,000, 15% have a hit. Values without a mark were called inactive. Rule as the data show it: active = growth inhibition above about 70%; inactive = the rest.

assay: NCI Yeast Anticancer Drug Screen. Data for the rad50 strain (AID 155);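 also: 0% = growth of vehicle-only cultures of the same strain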; settings: S. cerevisiae rad50 strain growth inhibition; at 50.0 µM; hits give high values
Summary of the method: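 Genetically altered yeast (DNA repair pathway); compound treatment; growth inhibition vs vehicle ctrl.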

Row | SMILES | growth inhibition
1 | O=C(O)[C@H](c1ccccc1)[C@@H](C(=O)O)c1ccccc1 | -8.25%
2 | Nc1nc(N)nc(-c2ccc([N+](=O)[O-])o2)n1 | 41.8%
3 | COc1ccc(C(CCl)(CCl)c2ccc(OC)cc2)cc1 | 11.8%
4 | Cn1c2ccccc2c(=S)c2c(O)cc3c(c21)C=CC(C)(C)O3 | 28.8%
5 | NC(=Nc1ccc(S(=O)(=O)Nc2cnccn2)cc1)/N=C(/N)Nc1ccc(Br)cc1 | 4.2%

assay: NCI Yeast Anticancer Drug Screen. Data for the mec2-1 strain (AID 157); settings: S. cerevisiae mec2-1 strain, at 50.0 µM, hits give high values
Summary of the method: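 mec2-1 yeast strain, carrying an alteration in DNA damage repair or cell cycle control, was exposed to compounds; growth inhibition was measured relative to vehicle-treated controls.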

Row | SMILES | growth inhibition
6 | Cc1ccc2ccc(-c3cc4ccccc4s3)nc2c1 | -9.75%
7 | Cc1nn(C)c(NC(=O)c2ccccc2O)c1SC#N | -5.35%
8 | O=C(CCC(=O)Nc1cc(Cl)ccc1Cl)CC(=O)c1ccc(Cl)cc1 | 24.9%
9 | C=CCOC(=O)/C=C\c1ccccc1OC | 6.45%
10 | CCC(c1ccc(N(CC)CC)cc1[N+](=O)[O-])c1ccc(N(CC)CC)cc1[N+](=O)[O-] | 26.4%
11 | CCCCCC(Cl)(CC)CCCCC | -0.6%
12 | CN(C)c1ccc(N=C2C=CC(=C(C#N)C#N)c3ccccc32)cc1 | -6.05%
13 | O=c1c2cc([N+](=O)[O-])ccc2[nH]n1Cc1ccccc1Cl | 12.3%
14 | CCCCNc1ccc(S(=O)(=O)c2ccc(NCCCC)c([N+](=O)[O-])c2)cc1[N+](=O)[O-] | 6.6%
15 | O=C1/C(=C/c2ccc(F)cc2)CC/C1=C\c1ccc(F)cc1 | -12.1%
16 | COC1CCC(OC)(C(=O)NN)O1 (stereo not given) | -53.1%
17 | CC(C)(C)N(OC(=O)c1ccccc1)C(=O)c1ccccc1 | 4.35%
18 | O=C1NC(=O)C2(CCCC2=Nc2ccc(Br)cc2)C2C=CN(Cc3ccccc3)C=C12 (stereo not given) | -4.25%
19 | C=Cc1ccc(S(N)(=O)=O)cc1 | 15.4%
20 | Cc1cccc(NC(=O)Nc2ccccc2)n1 | 0.9%
21 | CC(C)(CO)[C@@H](O)C(=O)NCCC(=O)O | -45.9%
22 | O=S1(=O)C(c2ccc(F)cc2)=C(O)c2cc3ccccc3nc21 | 30.9%
23 | S=C1NC=CC(S)N1 (stereo not given) | 5.95%
24 | COc1ccc(CC(=O)NC(N)=O)cc1 | 2.7%
25 | OCC1CC=CCC1 (stereo not given) | -22.1%

Row | SMILES | growth inhibition
26 | C=C(C)c1ccc(C(=C)C)cc1 | -40.9%
27 | Nc1nc2c(C(=O)NCc3cccs3)nnn2c2cccc(Cl)c12 | -1.45%
28 | CC1(c2cccc[n+]2Cc2ccc(Cl)c(Cl)c2)OCCO1 | 1.65%
29 | CCOc1ccc(C2OCC(C)O2)cc1OC (stereo not given) | 13.6%
30 | COc1cccc(C(N)C(=O)O)c1 (stereo not given) | -16.2%
31 | CC(C)/C=C1\CCC(CN2CCCC2)C1=O (stereo not given) | 34.6%
32 | CC(=O)N(C)c1ccc(NC(=O)Nc2c(C)cccc2C)cc1 | 10%
33 | CC1=CC[P+](Cc2ccccc2)(c2ccccc2)C1 (stereo not given) | 14.7%
34 | COc1cc(C(c2ccc(O)c(OC)c2)c2ccc(O)c(OC)c2)ccc1O | 15.2%
35 | CC(C)(C)CC(C)(C)c1ccc(OCCOc2ccc(S(=O)(=O)O)cc2[N+](=O)[O-])cc1 | 30.9%
36 | c1ccc(-c2cc(-c3ccccc3)nc(-c3ccccc3)c2)cc1 | -4.05%
37 | COc1cc2oc(-c3ccc(O)cc3)c(OC3OC(C)C(O)C(O)C3O)c(=O)c2c(O)c1OC (stereo not given) | -13.8%
38 | O=C1C=C(NCCc2ccccc2)c2ccccc2C1=O | -8.6%
39 | c1cc2c3c(cccc3c1)-c1nc3c(ccc4ccccc43)nc1-2 | 22.8%
40 | COc1cc(OC)c(C(=O)/C=C/c2ccccc2)c(O)c1OC | -7.8%
41 | O=C(O)[C@H](c1ccccc1)[C@@H](C(=O)O)c1ccccc1 | -5.75%
42 | Nc1nc(N)nc(-c2ccc([N+](=O)[O-])o2)n1 | 10.8%
43 | COc1ccc(C(CCl)(CCl)c2ccc(OC)cc2)cc1 | -40%
44 | Cn1c2ccccc2c(=S)c2c(O)cc3c(c21)C=CC(C)(C)O3 | 6.3%
45 | NC(=Nc1ccc(S(=O)(=O)Nc2cnccn2)cc1)/N=C(/N)Nc1ccc(Br)cc1 | 3.9%
